SMILES strings stand for the structures. “And” between values parts separate entries of the source, which are not always exact repeats. Equal values may be shown once. Inconclusive results are not listed. A call without a number means that no potency is given here. More than one record can exist for a structure, and the calls need not agree. The source made the active and inactive calls. Calls follow the shape of the dose curve; as a rule, active = well fitted cell-killing curve with a large enough effect in the repeat runs; inconclusive = weak or mixed curves, or effect the other way; inactive = no such curve, though single readings can be large or run the other way.
Potency is read from the fitted curve at half-maximal effect.

This experiment can be described thus: qHTS assay to identify small molecule antagonists of the thyroid receptor (TR) signaling pathway - cell viability counter screen (AID 743064). Also: nearly all actives have a fitted effect of over 50% in size. Particulars: GH3.TRE-Luc viability, CellTiter-Fluor, 24 h; series mostly up to 70.3 µM; activity change, negative = cytotoxic: at the top concentration. The text has this: National Center for Advancing Translational Sciences [NCATS]
NIH Chemical Genomics Center [NCGC]
U.S. Environmental Protection Agency [EPA]
National Institutes of Environmental Health Sciences [NIEHS]
National Toxicology Program [NTP]
U.S. Food and Drug Administration [FDA]
Thyroid receptor (TR), a nuclear hormone receptor, plays an important role in development, proliferation, differentiation, metabolism, brain function, and cardiovascular system. […] To profile the Tox21 10K compound library in TR signaling, a cell-based GH3-TRE-Luc assay (GH3.TRE-Luc cell line, developed by the laboratory of Dr. Albertinka J. Murk, Wageningen University) was used to measure the inhibition of TR. GH3 (rat pituitary tumor) cells stably expressing a TR activity sensor consisting of two TR response elements and a luciferase reporter gene. The cytotoxicity of the Tox21 compound library against the GH3.TRE-Luc cell line was tested in parallel by measuring the cell viability using CellTiter-Fluor assay (Promega, Madison, WI) in the same wells.
Tox21 Assay Protocol Summary:
GH3.TRE-Luc cells were dispensed at 1500 cells/4 uL/well into 1536-well white solid bottom plates using a Multidrop Combi dispenser (Thermo Fisher Scientific Inc., Waltham, MA). After the assay plates were incubated at 37 C for 4 hours, 23 nL of library compound or DMSO controls was transferred to the assay plates by a pintool station (Kalypsys, San Diego, CA), followed by addition of 1 ul of T3 (1 nM, final concentration in the wells) to stimulate TR transactivation. The assay plates were incubated at 37 C for 23.5 h, and then 1 uL of CellTiter-Fluor reagent (Promega, Madision, WI) of measuring cytotoxicity was added to each well using a Bioraptr Flying Reagent Dispenser (FRD) workstation (Beckman Coulter, Indianapolis, IN, USA). The plates were incubated at 37C and 5% CO2 for additional 30 min, and fluorescence intensity was measured by a ViewLux plate reader (PerkinElmer, Shelton, CT).
For orientation: qHTS replaces the single test concentration by a dilution series.
As to `Cc1ccc(N)cc1`, the Potency entry was “inactive”.

With `Nc1ccc(N)cc1`, the Potency result is “inactive and 30.8 µM (active)”.

As to `CCCOC(=O)c1ccccc1C(=O)OCCC`, the “activity change, negative = cytotoxic” value was -7.75% (inactive).

With `Cc1ccc(O)c(C)c1`, the Potency result was “inactive”.

Consider `Nc1ncc([N+](=O)[O-])s1`, for which the “activity change, negative = cytotoxic” value is -1.79% (inactive).

For the compound `O=[N+]([O-])c1cc([As](=O)(O)O)ccc1O`, the Potency result is “inactive”.

For the compound `Nc1cccc(Cl)c1`, the “activity change, negative = cytotoxic” value was 10.1% (inactive).

In the case of `[N-]=[N+]=CC(=O)OC[C@H](N)C(=O)O`, the Potency result is “inactive”.

Consider `CNC(=O)O/N=C/C(C)(C)S(C)=O` (stereo not given), for which the Potency result is “inactive”.

Turning to `CN(C)C(=O)Nc1cccc(C(F)(F)F)c1`, the Potency entry is “inactive”.

Turning to `NNc1ccccc1`, the Potency entry is “inactive”.

As to `CC(C)(C)C(=O)CCl`, the “activity change, negative = cytotoxic” value is 9.42% (inactive).

For `COS(=O)(=O)OC`, the Potency entry is “inactive”.

For the compound `Cc1cccc(C)c1NC(=O)CN1CCCC1=O`, the Potency entry was “inactive”.

With `Nc1ccc([As](=O)(O)O)cc1`, the Potency entry is “inactive”.

For the compound `CCOP(=S)(OCC)Oc1ccc([N+](=O)[O-])cc1`, the Potency entry was “inactive”.

For the compound `CN1C(=O)CCS(=O)(=O)C1c1ccc(Cl)cc1` (stereo not given), the Potency entry was “inactive”.

For `Clc1cnc(Oc2ccc(Oc3ncc(Cl)cc3Cl)cc2)c(Cl)c1`, the “activity change, negative = cytotoxic” value is 10.3% (inactive).

On to `CCNc1nc(Cl)nc(NC(C)C)n1`, for which the Potency result was “inactive”.

For `C=CC#N`, the “activity change, negative = cytotoxic” value is 15.7% (inactive).

In the case of `ClCCOCCCl`, the “activity change, negative = cytotoxic” value was 11.5% (inactive).

`CCCCCCCCCCCCCCCCCC(=O)O`: the Potency result is “inactive”.

Regarding `C=CC(=O)OCCCCCC(C)C`, the “activity change, negative = cytotoxic” value was 18.7% [at 95 µM] (inactive).

With `N#Cc1ccccn1`, the “activity change, negative = cytotoxic” value is 4.45% (inactive).

For `CCSC(=O)N1CCCCCC1`, the Potency result is “inactive”.

In the case of `C/C=C/c1ccc2c(c1)OCO2`, the Potency entry is “inactive”.

Consider `c1ccc2c(c1)CCCC2`, for which the “activity change, negative = cytotoxic” value was 14.8% [at 95 µM] (inactive).

In the case of `OCCCCO`, the “activity change, negative = cytotoxic” value was -6.16% [at 95 µM] (inactive).

Take `COP(=S)(OC)SCN1C(=O)c2ccccc2C1=O`: the Potency result is “inactive”.

In the case of `CC(=O)/C=C/c1ccccc1`, the Potency result was “inactive”.

As to `OCC(O)CCl` (stereo not given), the “activity change, negative = cytotoxic” value is 11.3% (inactive).

Consider `Cl/C=C/Cl`, for which the Potency result was “inactive”.

Take `CC[N+](=O)[O-]`: the “activity change, negative = cytotoxic” value was 17.4% (inactive).

For `C[C@]12CC[C@H](O)CC1=CC[C@@H]1[C@@H]2CC[C@]2(C)C(=O)CC[C@@H]12`, the “activity change, negative = cytotoxic” value was 1.67% (inactive).

For `Oc1c(Br)cc(Br)cc1Br`, the Potency result was “inactive”.

With `O=C(O)C1C(C(=O)O)C2(Cl)C(Cl)=C(Cl)C1(Cl)C2(Cl)Cl` (stereo not given), the Potency entry is “inactive”.

Regarding `Cc1ccc(N=C=O)cc1N=C=O`, the Potency result is “inactive”.

As for `Cl[C@H]1OCCO[C@@H]1Cl`, the “activity change, negative = cytotoxic” value is 3.37% (inactive).

Turning to `O=C/C=C/c1ccccc1`, the Potency result was “inactive”.

Take `COC(C)(C)CCCC(C)C/C=C/C(C)=C/C(=O)OC(C)C` (stereo not given): the Potency result is “inactive”.

These data come from PubChem BioAssay (Tox21).
